# Entries with a potency or affinity are not part of this list. Results filed as inconclusive are left out. Calls of active or inactive are those of the source. The rule behind the calls is not given here.
# Assay: non-specific cell cytotoxicity, dose response, cytotoxicity control for PAX8 inhibitor project, plate reader, dry powder samples (AID 743021)
# Settings: cell line, non-specific cytotoxicity counter-screen; series mostly up to 35 µM
row,SMILES,outcome
1,C[C@H]1CN([C@@H](C)CO)C(=O)CCCn2nncc2CO[C@@H]1CN(C)C(=O)Nc1ccc(-c2cccs2)cc1,inactive
2,CCCN(C)C[C@H]1OCCCC[C@@H](C)Oc2ccc(NC(=O)c3ccccc3)cc2C(=O)N([C@H](C)CO)C[C@H]1C,inactive
3,CC(C)CC#Cc1ccc2c(c1)O[C@@H](CN(C)Cc1ccncc1)[C@H](C)CN([C@@H](C)CO)S2(=O)=O,inactive
4,C[C@@H]1CN([C@H](C)CO)C(=O)c2cc(NC(=O)Nc3ccc(F)cc3)ccc2O[C@@H](C)CCCCO[C@H]1CN(C)C(=O)Nc1ccc(F)cc1,inactive
5,Cc1ccc(S(=O)(=O)N(C)C[C@H]2OCCCC[C@@H](C)Oc3ccc(NS(=O)(=O)c4ccc(F)cc4)cc3C(=O)N([C@@H](C)CO)C[C@H]2C)cc1,inactive
6,C[C@H]1CCCCO[C@@H](CN(C)C)[C@@H](C)CN([C@@H](C)CO)C(=O)c2cc(NC(=O)Nc3ccc(C(F)(F)F)cc3)ccc2O1,inactive
7,Cc1ccc(S(=O)(=O)Nc2ccc3c(c2)C(=O)N([C@@H](C)CO)C[C@@H](C)[C@@H](CN(C)Cc2ccc(C(F)(F)F)cc2)OCCCC[C@@H](C)O3)cc1,inactive
8,COc1ccccc1-c1ccc2c(c1)[C@H]1[C@H](CCN1S(=O)(=O)c1ccccc1F)[C@H](CO)N2,inactive
9,COc1ccccc1-c1ccc2c(c1)O[C@H](CN(C)Cc1ccc3c(c1)OCO3)[C@H](C)CN([C@@H](C)CO)S2(=O)=O,inactive
10,COc1ccc(S(=O)(=O)N2CCCCN3[C@H](C2)[C@H](c2ccc(C#CC(C)C)cc2)[C@@H]3CO)cc1,inactive
11,C[C@@H]1CCCCO[C@H](CN(C)CC2CCCCC2)[C@H](C)CN([C@H](C)CO)C(=O)c2cc(NS(=O)(=O)c3ccc(Cl)cc3)ccc2O1,inactive
12,COc1ccc(S(=O)(=O)N(C)C[C@H]2Oc3ccc(NC(=O)Nc4ccc(C(F)(F)F)cc4)cc3CC(=O)N([C@H](C)CO)C[C@@H]2C)cc1,inactive
13,COc1ccc(S(=O)(=O)N2CCCCN3[C@H](C2)[C@@H](c2ccc(C#CC(C)C)cc2)[C@@H]3CO)cc1,inactive
14,COc1ccc(NC(=O)Nc2ccc3c(c2)CC(=O)N([C@@H](C)CO)C[C@@H](C)[C@@H](CN(C)Cc2ccc(Oc4ccccc4)cc2)O3)cc1,inactive
15,C[C@@H]1CCCCO[C@H](CN(C)Cc2ccc(Cl)c(Cl)c2)[C@@H](C)CN([C@@H](C)CO)C(=O)c2cc(NS(=O)(=O)c3ccc(Cl)cc3)ccc2O1,inactive
16,C[C@H](CO)N1C[C@H](C)[C@@H](CN(C)C(=O)Nc2ccc(F)cc2)OCc2ccccc2-c2c(n(C)c3ccccc23)C1=O,inactive
17,C[C@H](CO)N1C[C@H](C)[C@H](CN(C)C(=O)NC2CCCCC2)Oc2cc(C#Cc3ccc(F)cc3)ccc2S1(=O)=O,inactive
18,C[C@H]1CCCCO[C@H](CN(C)S(=O)(=O)c2ccc(Cl)cc2)[C@@H](C)CN([C@@H](C)CO)C(=O)c2cc(NS(=O)(=O)c3ccc(Cl)cc3)ccc2O1,inactive
19,C[C@@H]1CCCCO[C@H](CN(C)C(=O)Nc2ccc(C(F)(F)F)cc2)[C@H](C)CN([C@@H](C)CO)C(=O)c2cc(NS(=O)(=O)c3ccc(Cl)cc3)ccc2O1,inactive
20,C[C@H](CO)N1C[C@H](C)[C@@H](CN(C)Cc2ccc(Cl)c(Cl)c2)OCCCC[C@H](C)Oc2ccc(NC(=O)Nc3ccccc3)cc2C1=O,inactive
21,C[C@@H]1CN([C@@H](C)CO)C(=O)c2cc(NC(=O)c3ccccc3)ccc2O[C@@H](C)CCCCO[C@H]1CN(C)Cc1ccc(C(F)(F)F)cc1,inactive
22,Cc1ccc(S(=O)(=O)Nc2ccc3c(c2)C(=O)N([C@H](C)CO)C[C@H](C)[C@H](CN(C)C(=O)c2ccccc2)OCCCC[C@H](C)O3)cc1,inactive
